# Measured values from PubChem BioAssay AID624351 (Southern Research Specialized Biocontainment Screening …, 2012).
# About 1,400 (58%) of roughly 2,400 compounds were called active.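 Rule for the calls: active = inhibition of 30% or more at any tested dose; inconclusive = primary hits over the limit that were never retested; inactive = the rest.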 So high a share suggests a set chosen from earlier hits. Some of the results follow.
# Experiment: coupled detection enzyme interference, dose response, artefact control for MgcRacGAP inhibitor project, biochemical, coupled enzyme counter-screen (AID 624351);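 note: signal is the ADP detection kit reading of free GDP without any GAP enzyme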
# Details: ADP Hunter coupled enzyme counter-screen, fluorescence, no MgcRacGAP; series mostly up to 80 µM
row,SMILES,IC50
1,CC(C(=O)N1CCCc2ccccc21)N1CCN(c2ccccn2)CC1 (stereo not given),inactive
2,Cc1ccc(OC(=S)Nc2ccc(O)cc2)cc1,34.5 µM (active)
3,CCOC(=O)c1[nH]c2ccccc2c1NC(=S)Nc1ccccc1C,45.3 µM (active)
4,CC1(C)Nc2cccc3cccc(c23)N1,31.9 µM (active)
5,O=C(Nc1ccccc1)C1=C(c2ccccc2)S(=O)(=O)CCS1(=O)=O,inactive
6,CCOC(=O)C1=C(O)/C(=C\c2ccc(O)c(OCC)c2)N=C1C,52.3 µM (active)
7,O=C(c1cccc(Cl)c1)N1CCN(Cc2ccncc2)CC1,inactive
8,O=C(COc1ccc(Nc2ccccc2)cc1)OCC(=O)N1CCCCC1,75.6 µM (active)
9,O=[N+]([O-])c1cccc(CN2CCN(c3cccc4[nH]ccc34)CC2)c1,46.7 µM (active)
10,CCN(CC)c1ccc(/C=N/NC(=O)OC)c(O)c1,62.6 µM (active)
11,Cc1cc(C)cc(-n2c3nc4ccccc4nc3c3c(=O)n(Cc4ccco4)cnc32)c1,inactive
12,CC1(C)CC(=O)C(C(C2=C(O)CC(C)(C)CC2=O)c2cccs2)C(=O)C1 (stereo not given),inactive
13,N#CC1(Nc2ccc3c4c(cccc24)CC3)CCCCC1,24.3 µM (active)
14,O=C1NC(=S)NC1=Cc1ccco1,inactive
15,O=C1CCN(c2ccccc2)N1,inactive
16,COc1ccc(NC(=O)/C(Cl)=C(/Cl)S(=O)Cc2ccc(Cl)cc2)cn1 (stereo not given),inactive
17,O=C(c1ccccc1F)N1CCN(Cc2ccccc2F)CC1,inactive
18,COc1cccc(-c2ncc3ccccn23)c1,inactive
19,COc1ccc(C(=O)Nc2ccc(N3CCCCCC3)cc2)cc1S(=O)(=O)N1CCOCC1,inactive
20,Cc1cc(O)ccc1NC(=O)c1ccccc1,71 µM (active)
21,CC(=O)Nc1ccc(NC(=O)C(C)OC(=O)COc2ccc(Nc3ccccc3)cc2)cc1 (stereo not given),inactive
22,C#CCOCCOCCOCCNc1nc(N2CCN(C(=O)[C@H](CCCCN)n3cc([C@@H](N)C(C)CC)nn3)CC2)nc(N2CCN(C(=O)[C@H](CCCCN)n3cc([C@@H](N)CC(C)C)nn3)CC2)n1 (stereo not given in full),inactive
23,CCC(=O)NC1=C(Cl)C(=O)C(NC(=O)CC)=C(Cl)C1=O,inactive
24,CCOc1cc(/C=C2\C(=O)N(Cc3ccco3)C(C)=C2C(=O)OC)ccc1O,68.7 µM (active)
25,Nc1ccc(N2CCN(c3ccc(F)cc3)CC2)cc1,19.9 µM (active)
26,CC(=O)Nc1ccc(S(=O)(=O)Nc2ccc(Nc3ccccc3)cc2)cc1,80.7 µM (active)
27,COc1ccc(NCC(O)COc2ccc(C(C)(C)C)cc2)cc1 (stereo not given),inactive

row,SMILES,IC50
1,CCOc1ccc(OCCOCCN2CCCC2)cc1,inactive
2,C/C(=N\NC(=O)CSCc1ccccc1Cl)c1cc(O)ccc1O,25.6 µM (active)
3,COc1cc(/C=N/NC(=O)CC(=O)NC2CCCCC2)ccc1O,55.1 µM (active)
4,COc1ccc(NC(=S)NNS(=O)(=O)c2ccc3ccccc3c2)c(OC)c1,inactive
5,COc1cc(/C=C2\SC(=S)N(NC(=O)c3ccncc3)C2=O)ccc1O,44.1 µM (active)
6,C=CCN1C(=O)CSC1=Nc1ccc(O)cc1,28.9 µM (active)
7,O=S(=O)(O)c1ccc(O)c2cc(Nc3ccccc3)ccc12,inactive
8,Cc1nc2ncccn2c1-c1csc(Nc2ccc(O)cc2)n1,11.1 µM (active)
9,Cc1csc(=O)n1CC(=O)OC(C)C(=O)Nc1ccc(N(C)C)cc1 (stereo not given),56.8 µM (active)
10,C[n+]1c(-c2ccc(C=NNC(=O)c3ccc(C(=O)NN=Cc4ccc(-c5cn6ccccc6[n+]5C)cc4)cc3)cc2)cn2ccccc21,inactive
11,Oc1ccc(Nc2ncnc3ccccc23)cc1,15.8 µM (active)
12,COc1ccc(CN(C)CCc2ccccn2)c(OC)c1OC,inactive
13,CCOc1cc(/C=N/NC(=O)C(=O)NCc2cccnc2)ccc1O,51.2 µM (active)
14,Cc1[nH]c2ccccc2c1N=Nc1c(C)n(C)n(-c2ccccc2)c1=O,40.2 µM (active)
15,Cc1ccc(C(C2=C(O)CC(C)(C)CC2=O)C2C(=O)CC(C)(C)CC2=O)o1 (stereo not given),inactive
16,COc1ccc(C(=O)N2CCN(CCCc3ccccc3)CC2)cc1OC,inactive
17,CC(C)Oc1ccc(OCCn2c(=S)[nH]c3c(N)ncnc32)cc1,76.4 µM (active)
18,COc1ccc(N2CCC(CNC(=S)Nc3cc(C)cc(C)c3)C2)cc1 (stereo not given),inactive
19,CCc1ccc(/C(C)=N/NC(=O)CNC(=O)/C=C/c2ccco2)cc1,inactive
20,O=C(CCC(=O)Nc1ccc(F)cc1)N/N=C/c1ccc(O)cc1,71.3 µM (active)
21,Oc1ccc(/C=N/n2c(-c3ccco3)csc2=Nc2cccnc2)c(O)c1,34.3 µM (active)
22,O=C(O)CCCNC(=O)/C=C/c1ccco1,inactive
23,O=C1c2ccccc2C(=O)C1c1ccc(O)cc1,81.3 µM (active)
24,Cc1cc(-c2ccccc2)nc(N/N=C/c2ccc(O)cc2O)n1,61.3 µM (active)
25,O=C(O)c1cccc(-n2sc3ccccc3c2=O)c1,inactive
26,CC(=O)N1CCC(=NNC(=O)c2cc3ccccc3cc2O)CC1,inactive
27,Cc1cccc(-n2c(=O)c3ccccc3n3c(=S)[nH]nc23)c1C,34 µM (active)

row,SMILES,IC50
1,COc1ccc(S(=O)(=O)N2CCC(N3CCN(c4ccccc4OC)CC3)CC2)cc1,inactive
2,O=S(=O)(c1ccc2ccccc2c1)N1CCN(C2CCN(Cc3ccccc3)CC2)CC1,inactive
3,Cc1ccc(CN2CCN(CC3CC4C=CC3C4)CC2)cc1 (stereo not given),inactive
4,COc1cc(CN2CCN(C(=O)c3cccc4ccccc34)CC2)cc(OC)c1OC,inactive
5,CCOc1ccccc1CN1CCC(N2CCOCC2)CC1,inactive
6,COc1ccc(CN(C)CC(=O)Nc2ccc(Cl)cc2C(F)(F)F)c(OC)c1,inactive
7,CN1CC(=O)N(CC(=O)Nc2ccc(N(C)C)cc2)c2ccccc2C1=O,58.4 µM (active)
8,CCCCn1c(SCC(=O)c2ccc(O)c(O)c2)nc2ccsc2c1=O,45.9 µM (active)
9,COCCn1c(=S)[nH]c2sc3c(c2c1=O)CCCC3,34.3 µM (active)
10,CNc1c2cccc(C)c2nc2c(C(=O)NCCN(C)C)cccc12,inactive
11,CCOc1cc(/C=N/NC(=O)CCn2nc(C)cc2C)ccc1O,58.5 µM (active)
12,Clc1cccc(N/N=C/c2ccc(N3CCOCC3)s2)c1,59.7 µM (active)
13,Cn1c(=O)[nH]c(=O)c2c1[nH]c(=S)n2Cc1ccc(Cl)cc1,22.2 µM (active)
14,COc1cc(/C=N/N=C2/SCC(=O)N2c2ccc(O)cc2)ccc1O,48.1 µM (active)
15,COc1cc(/C=C/C(=O)OCC(=O)NCCCc2ccccc2)ccc1O,33.5 µM (active)
16,CCOc1cc(/C=C(\C#N)c2[nH]nc(N)c2C#N)ccc1O,45.7 µM (active)
17,COCCCn1c(=S)[nH]c2sc3c(c2c1=O)CCCC3,30.9 µM (active)
18,COc1cc(NC(=O)COC(=O)/C=C/c2ccc(O)c(OC)c2)cc(OC)c1,36.1 µM (active)
19,COc1cc(/C=N/NC(=O)CN(Cc2ccco2)S(=O)(=O)c2ccccc2)ccc1O,49.9 µM (active)
20,CCc1nnc(N/N=C/c2c(C)[nH]c3ccccc23)n1N,45.9 µM (active)
21,CC1(C)CC(=O)C2=C(C1)OC1=C(C(=O)CC(C)(C)C1)C2c1ccc(O)cc1O,inactive
22,CC(=O)Nc1ccc(Nc2ccccc2)cc1,75.5 µM (active)
23,CCOC(=O)/C(C#N)=C\c1ccc(O)c(OC)c1,52.1 µM (active)
24,O=c1nc2s/c(=C\c3ccc(-c4ccccc4[N+](=O)[O-])o3)c(=O)n2nc1-c1ccccc1,inactive
25,CN1CCN(CCCN2c3ccccc3Sc3ccc(Cl)cc32)CC1,83.1 µM (active)
26,O=C(Cc1cccs1)N/N=C\c1ccc(O)cc1,42.6 µM (active)
27,Fc1ccc(CNCc2ccccc2Cl)cc1,inactive

row,SMILES,IC50
1,O=C1C=CC(=O)c2c(O)c(N3CCN(CCOCCO)CC3)c(Br)c(O)c21,inactive
2,O=C(N/N=C/c1ccc(O)c(O)c1)C1c2ccccc2Oc2ccccc21,51 µM (active)
3,Fc1ccccc1Nc1n[nH]c(=S)s1,47.7 µM (active)
4,COc1ccc(CN2CCN(c3ccccn3)CC2)c(OC)c1C,inactive
5,CC(=C/c1ccccc1)/C=N/n1c(-c2ccco2)n[nH]c1=S,66.7 µM (active)
6,CSc1nc(C)c2c(n1)N(c1ccc(O)cc1)CC2,16.2 µM (active)
7,COc1cc(/C=N/Nc2nc(N3CCCC3)nc(N3CCCC3)n2)ccc1O,79.1 µM (active)
8,CCn1nc(C)c(Br)c1C(=O)Sc1ccccc1Cl,inactive
9,O=C(CNCc1ccccn1)N1CCc2ccccc2C1,inactive
10,COc1cc2c(cc1N)-c1ccc(N)cc1C2,36.1 µM (active)
11,CCOc1cc(/C=C2\SC(=O)N=C2N)ccc1O,14.3 µM (active)
12,COc1ccc(CN2CCN(C(=O)CC(C)C)CC2)cc1OC,inactive
13,O=C(CCN1CCCCCC1)Nc1ccc2c(c1)OCCO2,inactive
14,CCN1CCN(CC(=O)Nc2cc(C(F)(F)F)ccc2OCCOC)CC1,inactive
15,COc1cccc(Nc2ccc(N3CCCCC3)cc2)c1OC,8.89 µM (active)
16,N#CC1=C(S)N(c2ccccc2)C(c2cccs2)NC1=O (stereo not given),inactive
17,CCN1/C(=C/c2ccc3cc(C)ccc3[n+]2CC)Sc2ccccc21,inactive
18,CC[n+]1c(/C=C2\Sc3ccccc3N2C)ccc2cccc(C)c21,inactive
19,CCOC(=O)c1c(-c2ccccc2)csc1NC(=O)C(C)NCCCN1CCOCC1 (stereo not given),inactive
20,O=C(N/N=C/c1ccc(O)cc1)c1csc2c1CCCC2,40.6 µM (active)
21,COc1ccc(O)c(C(c2c(C)[nH][nH]c2=O)c2c(C)[nH][nH]c2=O)c1,inactive
22,COc1cc(/C=N/NC(=O)c2cc3ccccc3[nH]2)ccc1O,20.8 µM (active)
23,Cc1cc(O)ccc1N/C=C1\CCCC1=O,21 µM (active)
24,Cc1ccc(-n2sc3cc(F)ccc3c2=O)c(C)c1,inactive
